In PubChem BioAssay AID624331 (National Center for Advancing Translational Sciences (NCATS), 2012):
Records with an inconclusive call do not appear. Entries that show only a call come without a potency. Activity calls are given as the source filed them. Calls follow the shape of the dose curve; as a rule, active = well fitted activation curve with a large enough effect; inconclusive = small, poorly fitted or top-dose-only effect; inactive = no such curve, though single readings can be large or run the other way.

Test: qHTS assay for re-activators of p53 using a Luc reporter: Hit Validation with no p53 Expressed
Conditions: p53-null cells, luciferase reporter counter-screen; series mostly up to 46.1 µM
In short: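 Counter-screen of primary hits in a cell line not transfected with p53, in Opti-MEM with 10% FBS; compounds at several concentrations (10 mM stock, 1:5; top 46.1 µM in well), 24 h at 37 deg C, 5% CO2. Luminescence read after 10 min with Amplite reagent.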
Potency is read from the fitted curve at half-maximal effect.

Row | Structure (SMILES) | Potency
1 | O=C1CCCC(O)=C1N=Nc1ccc2c(c1)OCO2 | inactive
2 | CC1CCCC(C)N1C(=O)CSc1nnc(-c2cccs2)o1 (stereo not given) | inactive
3 | Cc1cc(=O)[nH]c(N/N=C/c2ccccn2)n1 | inactive
4 | O=C(/C=C/c1ccco1)NC(=S)Nc1cc(-c2nc3ccccc3s2)ccc1Cl | inactive
5 | Cc1cc(NC(=O)c2c(F)c(F)c(F)c(F)c2F)no1 | inactive
6 | CN(C)c1ccc(/C=N/N=C/c2ccccc2O)cc1 | inactive
7 | COc1cc(C(C)=O)ccc1Oc1ncnc2c1cnn2-c1ccc(F)cc1 | inactive
8 | Cc1csc2nc(COC(=O)c3cccc(N(C)C)c3)cc(=O)n12 | inactive
9 | O=C(CSCC(=O)Nc1cccc([N+](=O)[O-])c1)Nc1ccccc1 | inactive
10 | O=C(Cn1cc2c(n1)CCCCC2)NC1CCCCCC1 | inactive
11 | Cc1ccsc1/C=C1\CCc2ccccc2C1=O | inactive
12 | CCN(CC)c1ccc(CNc2ccc(Br)cn2)cc1 | inactive
13 | COc1cccc(NC(=O)c2ocnc2C)c1 | inactive
14 | COc1ccccc1-c1cc(C(=O)Nc2cc(C)on2)no1 | inactive
15 | c1ccc2cc3c(NCCN4CCOCC4)ccnc3cc2c1 | inactive
16 | Cc1ccc(/C=C(\C#N)C(=O)NCC2CCCO2)o1 (stereo not given) | inactive
17 | CC(C)C(=O)OCC(=O)Nc1ccc(N=Nc2ccccc2)cc1 | inactive
18 | COc1ccccc1C(=O)NNC(=O)c1cccc(F)c1 | inactive
19 | O=C(Nc1ccc(Cl)cc1Cl)c1ccc2c(c1)OCCO2 | inactive
20 | Clc1ccc(OCc2nc(-c3ccncc3)no2)c(Cl)c1 | inactive

Row | Structure (SMILES) | Potency
21 | OC(COc1ccc2cc(Br)ccc2c1)CN1CCCC1 (stereo not given) | inactive
22 | Cc1ccc2oc(-c3ccc(C)c(NC(=S)NC(=O)c4cccs4)c3)nc2c1 | inactive
23 | O=C(Nc1cccc(O)c1)C(=O)Nc1ccccn1 | inactive
24 | O=C(Nn1c(SCc2ccc([N+](=O)[O-])cc2)nc2ccccc2c1=O)c1ccc(F)cc1 | inactive
25 | O=c1oc2ccccc2cc1-c1cn(-c2ccccc2)c(=S)[nH]1 | inactive
26 | O=C(Nc1ccc(Cl)cc1)Nc1nnc(SCc2ccccc2)s1 | inactive
27 | CC(C)CC(NC(=O)C1CCC(=O)N1)C(=O)NC(CC(C)C)C(=O)N1CCCC1C(N)=O (stereo not given) | inactive
28 | O=C(O)C1CC(=O)N(c2ccc(Br)cc2)C1 (stereo not given) | inactive
29 | CC(C)C(=O)Nc1ccc(-c2nc3cccnc3o2)cc1 | inactive
30 | N#Cc1nc(COc2ccccc2)oc1N1CCOCC1 | inactive
31 | CN1CC(C(=O)Nc2ccc(F)c(Cl)c2)CC1=O (stereo not given) | inactive
32 | CC1(C)NC(=O)N(CC(=O)N2CCN(S(=O)(=O)c3ccccc3C(F)(F)F)CC2)C1=O | inactive
33 | CC(C)NC(=S)N1CCN(S(C)(=O)=O)CC1 | inactive
34 | COc1cc(C2=NOC(C(=O)NCc3ccc(F)cc3)C2)cc(OC)c1OC (stereo not given) | inactive
35 | CN(C)c1cccc(C(=O)NNC(=O)CN2C(=O)C3CC=CCC3C2=O)c1 (stereo not given) | inactive
36 | COCCCN(C(C)=O)c1nc(-c2ccc(OC)cc2)cs1 | inactive
37 | O=C(COC(=O)c1cccnc1Cl)Nc1ccc(N2CCCCC2)cc1 | inactive
38 | Cc1ccc(NC2=C(Cl)C(=O)c3ccccc3C2=O)cc1 | inactive
39 | CC(=O)N1CCC(C(=O)Nc2ccc(S(=O)(=O)NCCc3ccccc3)cc2)CC1 | inactive
40 | CC(C)c1ccc(NC(=O)c2snc3ccc(Cl)cc23)cc1 | 1030 nM (active)
